# Test results as given in PubChem BioAssay AID2314 (National Center for Advancing Translational Sciences (NCATS), 2010).
# The campaign covered roughly 300,000 compounds. About 37,000 (12%) were called active. Cut-off read from the data, not from the text of the source: active = max response mostly above about 13% (no sharp cut-off); inactive = mostly below about 14%. This excerpt belongs to a sample that is enriched for actives.
# Test: Cycloheximide Counterscreen for Small Molecule Inhibitors of Shiga Toxin; note: read at 38.3 µM for the half of the compounds with a filed dose; 0% is about no effect
# Settings: cell reporter, cycloheximide protein synthesis inhibition counterscreen; stronger effect = higher value
row,Compound,max response
1,COc1ccc(/C=N/Nc2nc3ccccc3o2)cc1OC,32.2% (active)
2,Cc1c(C(=O)NCCN(C)C)oc2ccc(S(=O)(=O)N3CCCC3)cc12,2.66% (inactive)
3,C=CCOC(=O)C1=C(C)N=C2SCCC(=O)N2C1/C=C/c1ccccc1OC (stereo unspecified),-1.27% (inactive)
4,COc1ccccc1/C=N/N1CCN(Cc2ccccc2Cl)CC1,1.31% (inactive)
5,O=C(O)c1cccc2c1C(=O)N(C1CCCC1)C2,-2.23% (inactive)
6,Cc1ccc(NC(=O)COC(=O)C2C3CC4OC(=O)C2C4C3)cc1Cl (stereo unspecified),6.04% (inactive)
7,COc1cc2c(cc1OC)CN(CC(=O)Nc1ccc(F)cc1)CC2,-3.51% (inactive)
8,COc1ccccc1CN1CC(C(=O)NCCc2cn[nH]c2)CCC1=O (stereo unspecified),12.3% (active)
9,Cc1cc(C)nc(Nc2ncn[nH]2)n1,-1.33% (inactive)
10,O=C(Nc1ccc(N2CCOCC2)cc1)c1ccc2c(c1)OCO2,36.8% (active)
11,COc1cc(CNCCN(C)C)ccc1OCc1c(F)cccc1Cl,-2.65% (inactive)
12,CCN1CCC2(CC1)N=C(c1ccc(F)cc1)C(=S)N2C(=O)c1ccc(C)cc1,-0.381% (inactive)
13,O=C1c2ccccc2-c2ncnc3c(N4CCOCC4)cc(N4CCOCC4)c1c23,-4.86% (inactive)
14,O=C(c1ccc(S(=O)(=O)c2ccccc2)cc1)N1CCCCCC1,-1.02% (inactive)
15,COc1ccc(N(C)S(=O)(=O)c2ccc3c(c2)CC(C)N3C(=O)C2CC2)c(OC)c1 (stereo unspecified),3.16% (inactive)
16,COc1ccc2nc(Nc3nc4ccc(NC(C)=O)cc4s3)sc2c1,6.12% (inactive)
17,Cc1c(CN2CCC(n3nccc3NC(=O)CCc3ccccc3)CC2)cnn1C,0.463% (inactive)
18,O=C(CCc1nnc(Cc2ccc3c(c2)OCO3)o1)NCCc1ccccc1Cl,4.94% (inactive)
19,Cc1cccc(NC(=O)N(Cc2cc3cc(C)cc(C)c3[nH]c2=O)CC2COCCO2)c1 (stereo unspecified),-3.44% (inactive)
20,CCOC(=O)C(CC)/C(C)=N\NC(=O)c1cccc(C)c1 (stereo unspecified),27.9% (active)
21,NC(=O)c1cc(S(=O)(=O)N2CCCC2)ccc1OCc1ccc(F)cc1,8.59% (inactive)
22,COc1ccc(N2CCN(C3CCCCC3NS(=O)(=O)c3ccccc3)CC2)cc1 (stereo unspecified),-5.98% (inactive)
23,Cc1ccc2oc(=O)c3cnn(CC(=O)N4CCCCCC4)c3c2c1,-10.3% (inactive)
24,Cc1cc2nc(SCCN3CCOCC3)[nH]c2cc1C,32.3% (active)
25,CCn1cc(/C=C(\NC(=O)c2cc(OC)c(OC)c(OC)c2)C(=O)N2CCN(C)CC2)c2ccccc21,-3.51% (inactive)
26,O=C1C=C(c2ccc(Cl)cc2)C(=O)N1Nc1ccccc1,-6.32% (inactive)
